Laboratory results from PubChem BioAssay (EPA / NIEHS).
Where “and” joins values, the source holds several entries; their conditions need not be identical. Identical values can stand only once. The source holds several records for some structures; these can differ, active in one and inactive in another. Calls of active or inactive are those of the source. Rule for the calls: active = hit-call score of the fitted dose curve at least 0.9, where 1 is the maximum; inactive = score below 0.9.

Experiments:
[1] = ATG_GRE_CIS: Attagene CIS-FACTORIAL HepG2 Assay for human Glucocorticoid Response Elements (GRE) (AID 2282947); conditions: HepG2 GRE cis-reporter, Attagene multiplex mRNA; actives raise or lower the signal
Procedure, shortened: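 Fluorescence intensity of reporter-specific cDNA fragments, separated by capillary electrophoresis, provides the signal. Constructs carry cis-regulating promoters in transiently transfected HepG2 liver cells; 24 h incubation; fitting is bidirectional against DMSO.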

[2] = ATG_ISRE_CIS: Attagene CIS-FACTORIAL HepG2 Assay for human Interferon Regulatory Factor 1 (IRF1) binding to an Interferon-Stimulated Response Element (ISRE) (AID 2282948); conditions: HepG2 ISRE cis-reporter (Attagene), mRNA transcription readout; actives raise or lower the signal
Procedure, shortened: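 Endogenous transcription factor activity read as reporter transcript abundance via RT-PCR and capillary electrophoresis. HepG2 cells transiently transfected, 24 h chemical exposure. Gain or loss fitted against DMSO baseline.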

[3] = ATG_M_32_CIS: Attagene CIS-FACTORIAL HepG2 Assay for M32 Transcription Factor (Internal Marker) (AID 2282949); conditions: HepG2 Attagene cis-factorial M32 reporter, mRNA; actives raise or lower the signal;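 note: background control marker of the multiplexed CIS panel rather than a real target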
Procedure, shortened: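 HepG2 human liver cells transiently transfected with cis-promoter-driven multiple reporter transcription units, dosed 24 h. Reporter mRNA quantified by RT-PCR, FAM-labelled primer extension, HpaI digest and capillary electrophoresis; bidirectional fit versus DMSO baseline.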

[4] = ATG_M_06_CIS: Attagene CIS-FACTORIAL HepG2 Assay for M06 Transcription Factor (Internal Marker) (AID 2282950); conditions: HepG2 Attagene CIS-FACTORIAL M06 internal marker reporter; actives raise or lower the signal
Procedure, shortened: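 HepG2 liver cells, 24 h exposure. Reporter transcripts from transfected cis-element constructs quantified by RT-PCR/capillary electrophoresis fluorescence. Bidirectional curve fit against DMSO.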

[5] = target: Hypoxia-inducible factor 1-alpha (Homo sapiens) (UniProt Q16665); test: ATG_HIF1a_CIS: Attagene CIS-FACTORIAL HepG2 Assay for human Hypoxia Inducible Factor 1 (HIF1A) (AID 2282951); conditions: HepG2 Attagene cis-factorial HIF1a reporter transcription; actives raise or lower the signal
Sequence of Hypoxia-inducible factor 1-alpha (Homo sapiens) (Q16665 whole entry, looked up): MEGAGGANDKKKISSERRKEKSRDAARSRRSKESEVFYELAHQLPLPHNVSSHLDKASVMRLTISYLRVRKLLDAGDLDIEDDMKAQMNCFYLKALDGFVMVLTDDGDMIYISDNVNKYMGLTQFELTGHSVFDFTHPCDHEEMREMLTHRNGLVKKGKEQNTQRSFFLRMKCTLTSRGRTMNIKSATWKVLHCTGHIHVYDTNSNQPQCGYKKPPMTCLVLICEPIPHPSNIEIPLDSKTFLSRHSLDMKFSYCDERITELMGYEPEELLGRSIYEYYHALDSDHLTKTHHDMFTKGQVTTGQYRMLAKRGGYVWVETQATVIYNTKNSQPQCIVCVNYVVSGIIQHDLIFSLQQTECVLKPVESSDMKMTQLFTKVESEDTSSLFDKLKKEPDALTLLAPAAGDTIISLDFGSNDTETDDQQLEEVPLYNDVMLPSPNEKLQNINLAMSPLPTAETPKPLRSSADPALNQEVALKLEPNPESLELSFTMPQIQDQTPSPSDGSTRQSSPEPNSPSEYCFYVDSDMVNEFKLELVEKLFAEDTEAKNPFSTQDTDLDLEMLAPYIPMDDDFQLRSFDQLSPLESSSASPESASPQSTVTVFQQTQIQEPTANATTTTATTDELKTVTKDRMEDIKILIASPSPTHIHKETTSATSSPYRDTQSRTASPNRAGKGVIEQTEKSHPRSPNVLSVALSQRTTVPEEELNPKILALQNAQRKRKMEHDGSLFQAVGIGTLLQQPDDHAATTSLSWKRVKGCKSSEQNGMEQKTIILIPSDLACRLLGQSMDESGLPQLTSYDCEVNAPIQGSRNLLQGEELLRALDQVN
Procedure, shortened: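 Endogenous-TF cis reporter readout, human HepG2 cells, 24 h incubation; mRNA detected via RT-PCR and capillary electrophoresis fluorescence; DMSO-normalised bidirectional fitting.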

[6] = target: Hepatocyte nuclear factor 6 (Homo sapiens) (UniProt Q9UBC0); test: ATG_HNF6_CIS: Attagene CIS-FACTORIAL HepG2 Assay for human Hepatocyte Nuclear Factor 6 (HNF6) (AID 2282952); conditions: HepG2 Attagene cis-factorial HNF6 reporter transcription; actives raise or lower the signal
Sequence of Hepatocyte nuclear factor 6 (Homo sapiens) (Q9UBC0 whole entry, looked up, the tested form may be a part): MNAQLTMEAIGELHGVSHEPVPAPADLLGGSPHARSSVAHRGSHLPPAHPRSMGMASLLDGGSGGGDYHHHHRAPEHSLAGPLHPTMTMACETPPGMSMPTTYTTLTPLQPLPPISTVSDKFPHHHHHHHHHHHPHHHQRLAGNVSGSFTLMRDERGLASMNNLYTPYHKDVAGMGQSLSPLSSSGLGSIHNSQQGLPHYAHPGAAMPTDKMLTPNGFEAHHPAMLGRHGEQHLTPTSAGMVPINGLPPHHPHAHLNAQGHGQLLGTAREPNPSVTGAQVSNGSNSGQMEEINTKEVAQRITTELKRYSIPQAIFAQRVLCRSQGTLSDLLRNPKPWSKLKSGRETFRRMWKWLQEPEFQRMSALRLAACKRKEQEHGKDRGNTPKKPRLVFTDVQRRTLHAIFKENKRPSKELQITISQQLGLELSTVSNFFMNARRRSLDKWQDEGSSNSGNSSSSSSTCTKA
Procedure, shortened: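 Using cis-element reporters in HepG2 liver cells, the assay tracks endogenous factor-driven transcription 24 h post-dosing. Signal comes from 6-FAM-labelled, HpaI-digested RT-PCR fragments, with gain or loss scored against DMSO.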

[7] = target: Heat shock factor protein 1 (Homo sapiens) (UniProt Q00613); test: ATG_HSE_CIS: Attagene CIS-FACTORIAL HepG2 Assay for human Heat Shock Transcription Factor 1 (HSE) (AID 2282953); conditions: HepG2 HSE cis-reporter, Attagene RNA transcription; actives raise or lower the signal
Sequence of Heat shock factor protein 1 (Homo sapiens) (Q00613 whole entry, looked up, the tested form may be a part): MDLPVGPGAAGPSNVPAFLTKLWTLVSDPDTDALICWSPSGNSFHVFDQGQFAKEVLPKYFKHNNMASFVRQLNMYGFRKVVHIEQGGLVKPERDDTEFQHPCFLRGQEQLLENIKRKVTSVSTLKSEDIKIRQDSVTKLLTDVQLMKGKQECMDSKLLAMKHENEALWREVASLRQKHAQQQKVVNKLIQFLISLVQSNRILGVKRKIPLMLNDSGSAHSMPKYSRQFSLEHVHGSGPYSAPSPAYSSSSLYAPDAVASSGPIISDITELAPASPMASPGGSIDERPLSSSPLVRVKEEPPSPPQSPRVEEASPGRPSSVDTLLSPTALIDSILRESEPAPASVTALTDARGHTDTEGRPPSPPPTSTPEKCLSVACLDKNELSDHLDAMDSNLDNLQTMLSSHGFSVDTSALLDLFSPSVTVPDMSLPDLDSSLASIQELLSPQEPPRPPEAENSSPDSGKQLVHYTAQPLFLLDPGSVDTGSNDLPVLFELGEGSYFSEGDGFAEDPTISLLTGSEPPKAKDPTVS
Procedure, shortened: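 Endogenous transcription factor activity captured via cis-promoter reporter units transfected into HepG2; treatment lasted 24 h. Fluorescence intensity of reporter fragments analysed with bidirectional curve fitting, DMSO baseline.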

[8] = ATG_MRE_CIS: Attagene CIS-FACTORIAL HepG2 Assay for human Metal Responsive Element (MRE) (AID 2282954); conditions: HepG2 MRE cis-reporter transcription, Attagene multiplex; actives raise or lower the signal
Procedure, shortened: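 Measured here is mRNA induction from an MRE cis-element reporter in HepG2 after 24 h, quantified by fluorescence of labelled RT-PCR products on capillary electrophoresis; gain- and loss-of-signal fits use DMSO as baseline.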

[9] = ATG_PBREM_CIS: Attagene CIS-FACTORIAL HepG2 Assay for human Phenobarbital-responsive Enhancer Module (PBREM) (AID 2282955); conditions: HepG2 PBREM cis-reporter, Attagene multiplexed transcription; actives raise or lower the signal
Procedure, shortened: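 Readout: reporter mRNA, fluorescent RT-PCR fragments separated by capillary electrophoresis. System: HepG2 transiently transfected with cis-regulated reporter units. Exposure: 24 h. Analysis: bidirectional, DMSO baseline.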

[10] = target: Paired box protein Pax-6 (Homo sapiens) (UniProt P26367); test: ATG_Pax6_CIS: Attagene CIS-FACTORIAL HepG2 Assay for human Paired Box 6 (PAX6) (AID 2282956); conditions: HepG2 CIS-FACTORIAL PAX6 reporter transcription, RNA readout; actives raise or lower the signal
Sequence of Paired box protein Pax-6 (Homo sapiens) (P26367 whole entry, looked up): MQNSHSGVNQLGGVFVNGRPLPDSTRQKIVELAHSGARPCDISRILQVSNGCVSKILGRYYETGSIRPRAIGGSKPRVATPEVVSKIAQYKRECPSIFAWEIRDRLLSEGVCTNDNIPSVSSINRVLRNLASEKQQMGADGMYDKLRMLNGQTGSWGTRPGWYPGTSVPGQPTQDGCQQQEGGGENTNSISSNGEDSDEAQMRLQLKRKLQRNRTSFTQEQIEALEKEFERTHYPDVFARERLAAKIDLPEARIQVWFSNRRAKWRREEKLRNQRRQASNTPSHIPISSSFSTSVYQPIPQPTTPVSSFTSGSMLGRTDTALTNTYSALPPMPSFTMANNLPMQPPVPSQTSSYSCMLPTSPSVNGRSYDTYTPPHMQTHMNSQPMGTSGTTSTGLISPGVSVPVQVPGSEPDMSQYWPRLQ
Procedure, shortened: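 Read-out is reporter transcript level, measured by RT-PCR with fluorescent primer extension and capillary electrophoresis after 24 h dosing of transfected HepG2 cells. Activity in either direction fitted relative to DMSO control.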

[11] = ATG_PXRE_CIS: Attagene CIS-FACTORIAL HepG2 Assay for human Pregnane X Receptor Element (PXRE) (AID 2282957); conditions: HepG2 Attagene CIS-FACTORIAL PXRE reporter, mRNA; actives raise or lower the signal
Procedure, shortened: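 Using HepG2 transfected with multiple reporter transcription units, endogenous factor-driven transcription was scored as reporter mRNA after 24 h exposure.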

[12] = ATG_PPRE_CIS: Attagene CIS-FACTORIAL HepG2 Assay for human Peroxisome Proliferator-activated Response Element (PPRE) (AID 2282958); conditions: HepG2 PPRE cis-element reporter, Attagene transcription factor profiling; actives raise or lower the signal
Procedure, shortened: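 After human HepG2 hepatoma cells were transiently transfected with cis-promoter reporter constructs, they were exposed to test chemicals for 24 hours. Reporter RNA was then reverse-transcribed, PCR-amplified, FAM-labeled, HpaI-digested and quantified by capillary electrophoresis.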

[13] = ATG_RORE_CIS: Attagene CIS-FACTORIAL HepG2 Assay for human RAR-related Orphan Receptor Element (RORE) (AID 2282959); conditions: HepG2 Attagene cis-factorial RORE reporter, mRNA; actives raise or lower the signal
Procedure, shortened: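 Measured here: transcript induction of a cis-regulated reporter in HepG2 cells transiently transfected via FuGene 6. After 24 h, RNA was processed by RT-PCR and fluorescent capillary electrophoresis; DMSO defined baseline activity.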

[14] = ATG_Sox_CIS: Attagene CIS-FACTORIAL HepG2 Assay for human SRY-box transcription factor (SOX) (AID 2282960); conditions: HepG2 Attagene cis-factorial SOX reporter, mRNA; actives raise or lower the signal
Procedure, shortened: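 Using transiently transfected HepG2 cells, reporter transcription driven by cis elements was assessed 24 h after dosing. Signal was fluorescence of capillary-separated RT-PCR products, with DMSO defining baseline activity.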

[15] = target: Transcription factor Sp1 (Homo sapiens) (UniProt P08047); test: ATG_Sp1_CIS: Attagene CIS-FACTORIAL HepG2 Assay for human Specificity Protein 1 (Sp1) (AID 2282961); conditions: HepG2 Sp1 cis-reporter transcription, actives raise or lower the signal
Sequence of Transcription factor Sp1 (Homo sapiens) (P08047 whole entry, looked up): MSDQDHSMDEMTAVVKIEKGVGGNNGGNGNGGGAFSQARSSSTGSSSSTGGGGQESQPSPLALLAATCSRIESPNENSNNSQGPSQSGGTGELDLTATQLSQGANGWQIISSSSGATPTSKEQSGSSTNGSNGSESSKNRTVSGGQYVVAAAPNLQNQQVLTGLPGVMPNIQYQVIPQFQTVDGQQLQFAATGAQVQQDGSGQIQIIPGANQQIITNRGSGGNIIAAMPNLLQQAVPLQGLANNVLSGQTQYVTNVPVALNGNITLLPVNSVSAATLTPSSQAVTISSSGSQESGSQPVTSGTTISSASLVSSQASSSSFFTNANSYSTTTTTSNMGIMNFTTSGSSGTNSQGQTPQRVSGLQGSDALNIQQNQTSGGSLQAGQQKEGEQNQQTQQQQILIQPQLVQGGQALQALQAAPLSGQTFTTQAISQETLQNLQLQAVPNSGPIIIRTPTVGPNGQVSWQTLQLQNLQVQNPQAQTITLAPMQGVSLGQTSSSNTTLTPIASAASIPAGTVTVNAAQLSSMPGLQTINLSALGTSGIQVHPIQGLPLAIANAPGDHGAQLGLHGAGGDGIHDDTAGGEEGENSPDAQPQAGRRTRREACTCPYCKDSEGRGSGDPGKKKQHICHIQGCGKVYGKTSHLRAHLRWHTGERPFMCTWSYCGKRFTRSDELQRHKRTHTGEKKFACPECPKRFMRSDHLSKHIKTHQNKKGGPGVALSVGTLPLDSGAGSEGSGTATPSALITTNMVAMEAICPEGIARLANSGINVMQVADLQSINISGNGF
Procedure, shortened: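 After transient transfection of HepG2 cells with cis-promoter reporter units and 24 h chemical treatment, reporter transcripts were quantified by RT-PCR and capillary electrophoresis fluorescence. Gain- and loss-of-signal fitted against DMSO.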

[16] = ATG_SREBP_CIS: Attagene CIS-FACTORIAL HepG2 Assay for human Sterol Regulatory Element Binding (SREBP) (AID 2282962); conditions: HepG2 Attagene cis-factorial SREBP reporter, mRNA; actives raise or lower the signal
Procedure, shortened: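 Endogenous SREBP activity read as cis-element-driven reporter transcript in transiently transfected HepG2, 24 h post-dosing; quantified via RT-PCR plus capillary electrophoresis of fluorescent fragments. Gain or loss of signal fitted relative to DMSO baseline.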

[17] = target: Signal transducer and activator of transcription 3 (Homo sapiens) (UniProt P40763); test: ATG_STAT3_CIS: Attagene CIS-FACTORIAL HepG2 Assay for human Signal Transducer and Activator of Transcription 3 (STAT3) (AID 2282963); conditions: HepG2, Attagene cis-factorial STAT3 reporter transcription; actives raise or lower the signal
Sequence of Signal transducer and activator of transcription 3 (Homo sapiens) (P40763 whole entry, looked up, the tested form may be a part): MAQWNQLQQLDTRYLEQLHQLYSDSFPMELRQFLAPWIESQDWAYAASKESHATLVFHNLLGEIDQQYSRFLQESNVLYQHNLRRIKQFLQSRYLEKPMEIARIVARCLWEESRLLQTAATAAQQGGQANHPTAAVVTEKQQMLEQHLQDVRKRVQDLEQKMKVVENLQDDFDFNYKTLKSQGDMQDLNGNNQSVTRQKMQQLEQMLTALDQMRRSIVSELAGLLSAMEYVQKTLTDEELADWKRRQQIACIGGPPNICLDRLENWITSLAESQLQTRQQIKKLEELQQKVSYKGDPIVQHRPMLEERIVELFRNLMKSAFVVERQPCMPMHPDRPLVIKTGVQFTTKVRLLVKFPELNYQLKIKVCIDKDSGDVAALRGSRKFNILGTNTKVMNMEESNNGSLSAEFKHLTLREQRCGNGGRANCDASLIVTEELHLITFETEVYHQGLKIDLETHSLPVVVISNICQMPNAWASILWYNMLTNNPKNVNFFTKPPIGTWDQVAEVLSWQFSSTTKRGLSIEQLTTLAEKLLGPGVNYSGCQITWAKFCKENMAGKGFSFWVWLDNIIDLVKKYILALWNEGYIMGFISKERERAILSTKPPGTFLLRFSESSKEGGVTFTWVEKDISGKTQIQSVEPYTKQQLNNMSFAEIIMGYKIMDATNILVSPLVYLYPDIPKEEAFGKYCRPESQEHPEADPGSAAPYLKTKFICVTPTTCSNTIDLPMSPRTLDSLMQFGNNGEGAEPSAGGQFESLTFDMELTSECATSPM
Procedure, shortened: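 Fluorescence intensity of 6-FAM-labelled reporter fragments, separated by capillary electrophoresis after RT-PCR, gave the signal. Cells were HepG2 transfected with cis-element reporter units and treated 24 h; fitting was bidirectional relative to DMSO.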

[18] = ATG_TA_CIS: Attagene CIS-FACTORIAL HepG2 Assay for human TA Basal Promoter (AID 2282964); conditions: HepG2 Attagene CIS-factorial TA basal promoter reporter; actives raise or lower the signal
Procedure, shortened: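 Fluorescence from labelled RT-PCR reporter fragments, separated by capillary electrophoresis, gives the signal. Cells: HepG2 transiently carrying multiple reporter units, 24 h chemical dosing. Gain or loss relative to DMSO.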

[19] = ATG_TCF_b_cat_CIS: Attagene CIS-FACTORIAL HepG2 Assay for human T-Cell-Factor with beta-catenin (TCF/b-cat) (AID 2282965); conditions: HepG2 TCF/beta-catenin cis-reporter transcription, actives raise or lower the signal
Procedure, shortened: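 HepG2, transient MRTU transfection, cis-element-driven reporters (endogenous TFs). 24 h compound exposure. Readout: reporter mRNA by RT-PCR + 6-FAM primer extension, HpaI digest, capillary electrophoresis. Gain/loss fit vs DMSO baseline.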

Measured: AC50

CCCN(CCC)N=O
inactive: [1] | [2] | [3] | [4] | [5] | [6] | [7] | [8] | [9] | [10] | [11] | [12] | [13] | [14] | [15] | [16] | [17] | [18] | [19]

CN(C)CCO
active: [11] 100 µM
inactive: [1] | [2] | [3] | [4] | [5] | [6] | [7] | [8] | [9] | [10] | [11] | [12] | [13] | [14] | [15] | [16] | [17] | [18] | [19]

Sc1ccccc1
active: [7] 160 µM | [11] 25.4 µM
inactive: [1] | [2] | [3] | [4] | [5] | [6] | [7] | [8] | [10] | [11] | [13] | [14] | [15] | [16] | [17] | [18] | [19]

CCOP(=S)(OCC)SCSC(C)(C)C
inactive: [2] | [3] | [4] | [5] | [6] | [7] | [8] | [10] | [12] | [14] | [15] | [17] | [18] | [19]
active: [2] 63.5 µM | [11] 7.42 µM and 2.05 µM

CC#Cc1cc(C)nc(Nc2ccccc2)n1
active: [8] 68.2 µM | [10] 68.1 µM | [11] 26.5 µM | [13] 51.6 µM | [18] 100 µM | [19] 41.8 µM
inactive: [1] | [2] | [3] | [4] | [5] | [6] | [7] | [9] | [12] | [14] | [15] | [16] | [17]

Cc1ccccc1CO[C@@H]1C[C@@]2(C(C)C)CC[C@]1(C)O2
active: [11] 2.14 µM | [12] 50 µM
inactive: [2] | [3] | [4] | [5] | [6] | [7] | [8] | [10] | [13] | [14] | [15] | [17] | [18] | [19]
